High-throughput results (PubChem)
Compounds with a hit are over-represented: about 4.5% of the library has one in this group of screens.
NR3A LBD binder: NR3A (human) ligand-binding domain modulation. NR3A LBD differential scanning fluorimetry, Tm shift; 0% = protein alone, 100% = glycine-bound protein. Tm shift relative to glycine control, % at 25 µM. 340,000 tested, 2.5% active;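 active means melting temperature shift of at least 10% of the positive control shift, at one fixed dose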
TPT1 inh: C. albicans TPT1 enzyme inhibition; recombinant caTPT1, FP RNA substrate dephosphorylation; inhibition, % at 5 µM; 300,000 tested, 0.81% active; AID 1962;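 active means inhibition above the mean of all tested compounds plus 3 SD, set per screening campaign, cut at about 24% in these data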
Rpn11 block: Rpn11 (human) deubiquitinase inhibition | inhibition, % at 20 µM | AID 588493 | O00487 | human 26S proteasome, Ub4-pepOG fluorescence polarization; 20S core pre-blocked with epoxomicin | 360,000 tested, 0.59% active;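 active means inhibition at 20 µM, scaled to each plate's controls, above about 33%, limit read from the data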
dFosB act: mouse delta FosB homodimer activation | 340,000 tested, 0.99% active | AID 493131 | activation, % at 25 µM | purified delta FosB, TAMRA-CDK5 oligo fluorescence polarization; percent of positive-control signal above neutral wells | P13346;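 active means mean activation above about 17%, with every replicate also reaching it, limit read from the data, passing the limit was not always enough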
ZTA DNA inh: ZTA (EBV) inhibition in EBNA-1 counter-screen; P03206; ZTA-DNA binding, fluorescence polarization; 320,000 tested, 0.15% active; inhibition, % at 11 µM; in the data active means inhibition above about 33%
Target sequence (P03206 whole entry, looked up): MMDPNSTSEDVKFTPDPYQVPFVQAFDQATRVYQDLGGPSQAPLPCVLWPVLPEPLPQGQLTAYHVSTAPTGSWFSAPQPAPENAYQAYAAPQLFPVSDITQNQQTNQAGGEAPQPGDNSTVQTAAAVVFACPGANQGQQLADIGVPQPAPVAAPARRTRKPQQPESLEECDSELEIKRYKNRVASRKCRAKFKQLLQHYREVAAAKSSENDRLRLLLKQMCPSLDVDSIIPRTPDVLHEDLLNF
EBNA-1 inh: blocks EBNA-1 binding to DNA; EBNA-1 DNA binding, fluorescence polarization; inhibition, % at 14.8 µM; 300,000 tested, 0.34% active; AID 1950; in the data active means inhibition above about 28%
TPT1 inh confirm: confirmation of Candida albicans TPT1 inhibitors; shares compounds with TPT1 inh; recombinant caTPT1, fluorescence polarization, RNase T1 coupled; inhibition, % at 5 µM; 2,400 tested, 74% active;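 active means inhibition above the primary screen limit, the mean inhibition of all tested compounds plus 3 SD, cut at about 25% in these data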
RNase T1 counter: RNase T1 inhibition in TPT1 counter-screen | shares compounds with TPT1 inh | 2,400 tested, 83% active | RNase T1 cleavage, fluorescence polarization, 1536-well | inhibition, % at 5 µM | AID 2153;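 active means inhibition above the solvent-only control well mean plus 3 SD, limit set per screening run, cut at about 23% in these data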;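 further: inhibitors block cleavage so intact labeled substrate keeps polarization high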
Target sequence (P00651 whole entry, looked up): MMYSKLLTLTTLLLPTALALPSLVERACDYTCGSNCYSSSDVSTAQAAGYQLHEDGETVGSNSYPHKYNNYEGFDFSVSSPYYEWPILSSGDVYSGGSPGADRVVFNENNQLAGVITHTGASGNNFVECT
Hits are given with their value; - = inactive; . = no result shown; + = active, no number.

SMILES	NR3A LBD binder	TPT1 inh	Rpn11 block	dFosB act	ZTA DNA inh	EBNA-1 inh	TPT1 inh confirm	RNase T1 counter
C=CCn1c(C(CC(C)C)CC(C)O)n[nH]c1=S (stereo not given)	-	43	-	-	-	-	-	-
Cc1sccc1C1C(C#N)=C(N)SC(N)=C1C#N	.	100	.	.	-	-	70	84
COc1ccc(C2C(C#N)=C(N)N(c3sc4c(c3C#N)CCCC4)C3=C2C(=O)CC(C)(C)C3)cc1 (stereo not given)	-	28	-	-	-	-	-	-
COc1ccc(Nc2sc(C(=O)Nc3cccc(Cl)c3)c(N)c2C(=O)Nc2ccccc2OC)cc1	.	-	.	.	-	-	.	.
CCCC1=[N+](CC(=O)c2ccc(C)cc2)CCn2cccc21	-	62	-	-	-	-	-	-
CN(C1CCCCC1)C(CNS(=O)(=O)c1ccccc1)c1ccccc1 (stereo not given)	-	-	-	-	-	-	.	.
O=C(c1cc(S(=O)(=O)N2CCC3(CC2)OCCO3)ccc1F)N1CCCCC1	-	-	-	-	-	-	.	.
CCn1c(SCC(N)=O)nc2sc3c(c2c1=O)CCCC3	-	-	-	-	-	-	.	.
CCC(C(=O)NCc1ccc(F)cc1)N(Cc1ccco1)C(=O)c1snc(C(N)=O)c1N (stereo not given)	-	-	-	-	-	-	.	.
COc1cc(/C=N/NC(=O)CC#N)cc(Br)c1O	-	26.6	-	-	-	-	-	-
Cc1cccc(NC(=O)CNC(=O)[C@H]2O[C@@H](n3ccc(N)nc3=O)[C@H](O)[C@@H]2O)c1C	.	.	-	.	.	.	.	.
Cn1c(-c2ccc(C=O)s2)nc2c3ccccc3c3ccccc3c21	-	34	-	-	-	-	52	63
CN(C)c1ccc(C(=O)c2ccccc2)cc1	-	48	-	-	-	-	-	-
O=C(O)Cc1sc(Nc2ccccc2)nc1-c1cccs1	-	42.4	.	-	-	-	36.3	46.3
O=C(O)CCC(=O)c1ccc(C2CCCCCC2)cc1	.	.	-	.	.	.	.	.
Cc1cc(C2C(C#N)=C(N)Oc3n[nH]c(C)c32)c(C)s1 (stereo not given)	-	-	-	-	-	-	.	.
CC(=O)n1c(=O)oc2ccccc21	-	-	-	-	-	-	.	.
CCOC(=O)COc1ccc(S(=O)(=O)N2CCN(c3ccccc3F)CC2)cc1	-	109.2	-	-	-	-	-	-
COc1ccc(-n2c(=O)c3c(C)c(C)sc3n(Cc3ccc(F)cc3)c2=O)c(OC)c1	-	-	-	-	-	-	.	.
Cc1cccc([C@@H]2C[C@H]3CN(Cc4cccc(Cl)c4)C(=O)[C@]34CCCN24)n1	-	-	-	-	-	-	.	.
CCOC(=O)c1nc(C)n(-c2cc(OC)c(Cl)cc2Cl)n1	-	-	-	-	-	-	.	.
COc1ccc(-c2sc(Nc3ccccc3)n[n+]2-c2ccc(F)cc2)c(C)c1C	-	-	-	-	-	-	.	.
C=CCn1c(=O)/c(=C/c2ccc(C)o2)s/c1=C(/C#N)C(=O)c1ccccc1	-	105.6	.	-	-	-	144.0	141.9
COc1ccc(C(=O)c2sc3nc(-c4ccccc4)ccc3c2N)cc1	18	82	64	-	-	-	85	92
COc1cccc(-n2c(C)cc(/C=C3/C(=N)N4C(=NC3=O)SN=C4S(C)(=O)=O)c2C)c1	-	-	-	-	-	-	.	.
SMILES	NR3A LBD binder	TPT1 inh	Rpn11 block	dFosB act	ZTA DNA inh	EBNA-1 inh	TPT1 inh confirm	RNase T1 counter
CC(OC(=O)/C(C#N)=C/c1ccc(N(C)C)cc1)C(=O)N(C)c1ccccc1 (stereo not given)	-	121	.	-	-	-	130	132
COc1ccc(/C=C2/C(=O)N(c3ccccc3)N=C2C)cc1	-	-	-	.	-	-	.	.
Cc1ccc(C)c(N2CCN(S(=O)(=O)c3c(C)noc3/C=C/N(C)C)CC2)c1	-	29	-	-	-	-	-	-
CC(=O)N1CCOc2ccc(S(=O)(=O)N3CCC(C(=O)Nc4ccc(F)cc4)CC3)cc21	-	-	-	-	-	-	.	.
CC(C)[C@H](Nc1ccc(C(F)(F)F)cc1[N+](=O)[O-])C(=O)O	-	-	-	-	-	-	.	.
CNC(=S)N/N=C/c1c2ccccc2c(Cl)c2ccccc12	-	25	-	-	-	-	-	24
